# Screens: PubChem BioAssay, several laboratories
# CCHFV vOTU inh: blocks the CCHF virus ovarian tumor domain protease. CCHFV vOTU protease, Pep-AMC fluorescence. inhibition, % at 11.5 µM. 370,000 tested, 0.55% active. AID 651958; in the data active = inhibition above about 30%; note: 0% = vehicle wells with enzyme and 100% = no enzyme wells
# 3CLpro inhibitor: SARS-CoV 3CLpro protease inhibition. P0C6X7. recombinant SARS-CoV 3CLpro, quenched FRET peptide cleavage. inhibition, % at 6 µM. 290,000 tested, 0.14% active. AID 1706; in the data active = inhibition above about 12%
# Anthrax LF inh2: inhibitors of Bacillus anthracis lethal factor protease; 360,000 tested, 0.12% active; inhibition, % at 10 µM; multiplex microsphere protease cleavage assay, LF; note: plate controls were buffer without enzyme for full effect and enzyme alone for no effect
# BoNT A protease: blocks Botulinum neurotoxin A light chain protease; multiplex microsphere protease substrate cleavage, flow cytometry; inhibition, % at 10 µM; 360,000 tested, 0.17% active; AID 588499; note: plate controls were buffer without enzyme for full effect and enzyme alone for no effect
# BoNT-F LC inh: BoNT F light chain protease inhibition. Multiplex microsphere protease cleavage assay, flow cytometry. inhibition, % at 10 µM. 360,000 tested, 0.22% active; in the data active = inhibition above about 35%, passing the limit was not always enough; inconclusive = no clear call, values can overlap the other calls; note: plate controls were buffer without enzyme for full effect and enzyme alone for no effect
# Bead autofluor: counter-screen for toxin protease inhibitors: compound fluorescence | AID 624483 | fluorescence intensity (concentration not given with the values) | compound autofluorescence counterscreen, microsphere flow cytometry; active compounds read high | 360,000 tested, 3.1% active; in the data active = fluorescence intensity above about 16000; inconclusive = no clear call, values can overlap the other calls
# The depositor's hits bear a star; ? = inconclusive; · = no result given. Hits are enriched below; roughly 3.9% of the tested compounds scored in any of these assays. Cut-off read from the data, not from the text of the source, unless noted: active = inhibition above about 30%; inconclusive = no clear call, values can overlap the other calls; inactive = below that.
SMILES,CCHFV vOTU inh,3CLpro inhibitor,Anthrax LF inh2,BoNT A protease,BoNT-F LC inh,Bead autofluor
Cc1ccc(OCCNC(=O)[C@H]2O[C@@H](n3ccc(N)nc3=O)[C@H](O)[C@@H]2O)cc1C,-3,·,-3,0,3,5936
O=C(c1ccccc1)c1cc2ccc(O)cc2oc1=O,13,1,-2,0,-3,20651*
O=C(Nc1ccc2ccccc2c1)NC1CCCCN(Cc2ccc(Cl)cc2)C1=O (centres undefined),-1,·,·,·,·,·
Cc1cc(C(=O)Nc2sc3c(c2C#N)CCC3)no1,7,-2,-1,2,0,22362*
CCn1c(C(=O)NCCCN2CCc3ccccc3C2)cc2sccc21,-2,1,-2,-1,-3,24380*
CC(C)n1nnnc1-c1cc(Cl)cc(Cl)c1,14,2,-2,2,0,23056*
O=S(=O)(Cc1ccccc1)N1CCN(C/C=C/c2ccccc2)CC1,-1,-3,-1,-5,-8,25473*
CCOC(=O)c1ccc(NC(=O)CN2C(=O)CSCC2=O)cc1,7,11,2,0,-5,2437
CC1(C)CC(=O)C(N=Nc2cc(S(=O)(=O)N3CCOCC3)ccc2Cl)=C(O)C1,·,0,·,·,·,·
CN(Cc1nc(-c2ccccc2)no1)C(=O)c1ccc2c(c1)OCO2,-10,·,-1,2,-1,4649
CCOC(=O)N1CCN(C2=C(NS(=O)(=O)c3ccccc3)C(=O)c3ccccc3C2=O)CC1,89*,0,-2,-1,1,5430
Cc1ccccc1NC(=O)CCN1C(=O)CSC1=O,-10,-1,-1,1,-2,3618
Cc1nn(CCC#N)c(NC(=O)c2ccc(Cl)cc2)c1P(=O)(Nc1ccc([N+](=O)[O-])cc1)N1CCOCC1 (centres undefined),2,0,·,·,·,·
CC(NC(=O)c1ccc(-c2cc(C(F)(F)F)ccc2Cl)o1)c1ccccc1 (centres undefined),7,-7,1,?,0,20639*
CCn1cc([N+](=O)[O-])c(C(=O)Nc2ccn(Cc3ccccc3F)n2)n1,2,5,-1,-1,-1,23949*
CCCc1cn(-c2ccc3c(c2)[C@@]2(CC(=O)N(C)C2c2ccccc2)C(=O)N3CC(C)C)nn1 (some centres undefined),1,·,·,·,·,·
CO/N=C/c1cc([N+](=O)[O-])ccc1Sc1ccc(C)cc1,13,-2,-1,?,2,21195*
COc1ccc(-c2nnc(SCCC(=O)O)n2-c2ccccc2)cc1OC,-6,-2,-2,-5,-8,25005*
COc1cccc(NS(=O)(=O)c2c(C)cc(C)cc2C)c1,2,6,-1,-1,-2,20856*
Cc1cccc(C)c1OCC(O)CNC(C)C (centres undefined),10,5,-2,0,0,2989
COc1cc(NC(=O)c2ccc(N3CC4CC(C3)c3cccc(=O)n3C4)c(NC(=O)c3ccncc3)c2)cc(OC)c1OC (centres undefined),-2,-4,-4,1,-2,6122
O=C(Nc1ccc(Oc2ccc(NC(=O)Nc3ccccc3Cl)cc2)cc1)Nc1ccccc1Cl,8,2,-7,-2,9,3937
CS(=O)(=O)N(CC(=O)N1CCCC1)c1ccccc1Br,7,-10,-11,1,-3,3587
O=C(Cn1nc(C(F)(F)F)c2c1CCCC2)NC1CCCC1,8,1,-2,-1,-3,23402*
Cn1c(SCC(=O)NCc2ccc3c(c2)OCO3)nnc1-c1c[nH]c2ccccc12,·,-1,-2,?,-5,16863*
SMILES,CCHFV vOTU inh,3CLpro inhibitor,Anthrax LF inh2,BoNT A protease,BoNT-F LC inh,Bead autofluor
CC12CCC(=O)N1C(C(=O)Nc1nc3ccccc3s1)CS2 (centres undefined),-2,·,-11,0,-4,2862
COc1cccc(-c2csc(N3CCN(S(=O)(=O)c4ccc(F)cc4)CC3)n2)c1,-3,3,-7,2,1,21656*
CCC1(c2ccc(F)cc2)NC(=O)N(CC(=O)N2CCN(S(=O)(=O)c3ccc(C)cc3)CC2)C1=O (centres undefined),-3,·,2,7,10,?
COc1ccc(NC(=O)c2c(-c3c(Cl)cccc3Cl)noc2C)c(OC)c1,-1,3,-4,2,-2,3519
CCn1c(SCC(=O)Nc2nc(-c3ccccc3)cs2)nnc1-c1ccccc1,5,4,-2,0,-1,6692
O=C(Cc1ccccc1)N/N=C/c1cc(Br)c(Br)o1,5,4,2,?,-4,16918*
Cc1cc(C)n(C(=O)c2ccc(C)c(S(=O)(=O)N3CCCCC3)c2)n1,10,1,0,-2,0,16992*
NC(=O)CSc1nnc([C@@H](N)Cc2c[nH]c3ccccc23)o1,1,-7,5,-1,-1,10169
Cc1oc(-c2cccc(Cl)c2)nc1CN1CCC(C(=O)NC2CC2)CC1,-5,-1,-2,-2,-6,5888
COC(=O)c1ccc(/C=C/C(=O)c2ccc(OC)c(OC)c2)cc1,·,-6,-10,-1,-12,3525
CCOc1cc2[nH]c(=S)n(CCOC)c(=O)c2cc1OCC,-5,-2,-4,-1,-2,22228*
C=CCn1c(SCC(=O)c2cc(C)n(C(C)COC)c2C)nc2sc(C)c(C)c2c1=O (centres undefined),-9,-1,-18,?,4,19713*
CCN(CC)CCCOc1nc(C)nc2c1oc1ccccc12,1,-1,2,0,-1,23099*
Cc1nnc(-c2cccc(Br)c2)c2cn(-c3ccccc3Cl)nc12,0,4,-14,2,14,26146*
Cc1ccc(O)c(C2=NCCNC(C(F)(F)C(F)F)=C2)c1,10,0,-1,0,-1,23315*
CCn1cc(C(=O)Nc2ccc(Oc3cccnc3)cc2)c2ccccc21,14,·,·,·,·,·
NC(=O)CSc1nnc(-c2ccc(S(=O)(=O)N3CCOCC3)cc2)n1CC1CCCO1 (centres undefined),-3,-5,-6,1,3,22288*
O=C(NCc1ccccn1)c1ccco1,0,4,1,-1,1,2411
Cc1ccc(-c2nnn(CC(=O)N(Cc3ccco3)C(C(=O)NC(C)(C)C)c3ccc(C)o3)n2)o1 (centres undefined),10,0,-5,1,-2,4529
COc1ccccc1-c1nc(C#N)c(N2CCN(c3ccccc3)CC2)o1,-4,0,-3,0,-1,2872
CC1=CC(=O)C=C(C)C1=NOc1ccccc1[N+](=O)[O-],13,6,2,-1,-4,2345
CCN(CC)S(=O)(=O)c1ccc(C(=O)NC2=NCCS2)cc1,-1,-5,-5,0,-4,4122
Cc1c(C(=O)NC2=NCCS2)oc2ccccc12,16,-5,-1,-1,-12,21128*
COc1ccc(CCNC(=O)CCC(=O)Nc2nnc(C(C)C)s2)cc1OC,6,-3,-1,0,-2,2601
